Key:
Assay in all cases: log2 ratio of Biotin-Ahx-Ub-VS probe labelling (fragment/DMSO); higher = less target engagement (more negative = stronger competition), active = hit call of the paper (q ≤ 0.05, log2 ratio ≤ -1)
Details in all cases: compound concentration: 200 uM; treatment time: 3 h
[1] = target: USP34 (UniProt Q70CQ2)
Procedure, shortened: (§1)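 Labelled DUBs from HEK293T lysate were NeutrAvidin-enriched, digested with LysC and trypsin, and run by diaPASEF LC-MS/MS. Before that, each 495 µg sample in Tris/CHAPS/IGEPAL buffer with protease inhibitors was treated in triplicate with fragment at 200 µM or vehicle for 3 h, then with Biotin-Ahx-Ub-VS at 0.5 µM final for 1 h. Values are average log2 ratios of fragment over vehicle by unpaired t-test, based on global-median-normalised Spectronaut label-free quantities from proteins with ≥2 unique peptides.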

[2] = target: T1, USP36 (UniProt Q9P275)
T1 sequence (whole entry): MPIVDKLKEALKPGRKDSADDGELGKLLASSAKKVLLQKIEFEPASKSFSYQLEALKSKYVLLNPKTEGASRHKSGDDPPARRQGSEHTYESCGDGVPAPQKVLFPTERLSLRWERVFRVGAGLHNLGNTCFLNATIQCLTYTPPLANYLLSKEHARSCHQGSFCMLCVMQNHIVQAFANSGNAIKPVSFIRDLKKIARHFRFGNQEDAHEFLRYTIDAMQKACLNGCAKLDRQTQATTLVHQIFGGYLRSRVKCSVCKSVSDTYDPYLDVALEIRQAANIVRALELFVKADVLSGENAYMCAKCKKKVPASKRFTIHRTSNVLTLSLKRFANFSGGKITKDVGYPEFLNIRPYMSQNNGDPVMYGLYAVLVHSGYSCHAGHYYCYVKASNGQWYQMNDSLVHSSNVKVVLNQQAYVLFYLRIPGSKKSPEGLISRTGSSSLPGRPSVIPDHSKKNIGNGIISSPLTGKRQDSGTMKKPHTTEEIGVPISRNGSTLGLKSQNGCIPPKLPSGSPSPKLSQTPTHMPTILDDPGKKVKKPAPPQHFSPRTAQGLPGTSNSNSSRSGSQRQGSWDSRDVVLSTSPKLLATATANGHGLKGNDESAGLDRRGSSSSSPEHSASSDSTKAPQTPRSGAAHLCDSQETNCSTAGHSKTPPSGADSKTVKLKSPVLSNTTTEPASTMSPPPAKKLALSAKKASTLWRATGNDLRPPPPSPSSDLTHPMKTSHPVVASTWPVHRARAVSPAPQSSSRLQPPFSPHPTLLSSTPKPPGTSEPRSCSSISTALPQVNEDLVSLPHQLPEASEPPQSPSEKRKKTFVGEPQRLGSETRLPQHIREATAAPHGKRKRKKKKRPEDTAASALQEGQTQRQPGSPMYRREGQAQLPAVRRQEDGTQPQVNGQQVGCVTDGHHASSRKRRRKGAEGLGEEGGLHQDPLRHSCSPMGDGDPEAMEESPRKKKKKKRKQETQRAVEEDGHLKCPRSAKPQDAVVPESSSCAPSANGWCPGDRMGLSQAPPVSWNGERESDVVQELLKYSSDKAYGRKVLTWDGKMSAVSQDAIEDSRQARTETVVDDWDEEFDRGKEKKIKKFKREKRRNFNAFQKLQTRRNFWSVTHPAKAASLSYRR
Procedure, shortened: as §1

[3] = target: T2, USP38 (UniProt Q8NB14)
T2 sequence (whole entry): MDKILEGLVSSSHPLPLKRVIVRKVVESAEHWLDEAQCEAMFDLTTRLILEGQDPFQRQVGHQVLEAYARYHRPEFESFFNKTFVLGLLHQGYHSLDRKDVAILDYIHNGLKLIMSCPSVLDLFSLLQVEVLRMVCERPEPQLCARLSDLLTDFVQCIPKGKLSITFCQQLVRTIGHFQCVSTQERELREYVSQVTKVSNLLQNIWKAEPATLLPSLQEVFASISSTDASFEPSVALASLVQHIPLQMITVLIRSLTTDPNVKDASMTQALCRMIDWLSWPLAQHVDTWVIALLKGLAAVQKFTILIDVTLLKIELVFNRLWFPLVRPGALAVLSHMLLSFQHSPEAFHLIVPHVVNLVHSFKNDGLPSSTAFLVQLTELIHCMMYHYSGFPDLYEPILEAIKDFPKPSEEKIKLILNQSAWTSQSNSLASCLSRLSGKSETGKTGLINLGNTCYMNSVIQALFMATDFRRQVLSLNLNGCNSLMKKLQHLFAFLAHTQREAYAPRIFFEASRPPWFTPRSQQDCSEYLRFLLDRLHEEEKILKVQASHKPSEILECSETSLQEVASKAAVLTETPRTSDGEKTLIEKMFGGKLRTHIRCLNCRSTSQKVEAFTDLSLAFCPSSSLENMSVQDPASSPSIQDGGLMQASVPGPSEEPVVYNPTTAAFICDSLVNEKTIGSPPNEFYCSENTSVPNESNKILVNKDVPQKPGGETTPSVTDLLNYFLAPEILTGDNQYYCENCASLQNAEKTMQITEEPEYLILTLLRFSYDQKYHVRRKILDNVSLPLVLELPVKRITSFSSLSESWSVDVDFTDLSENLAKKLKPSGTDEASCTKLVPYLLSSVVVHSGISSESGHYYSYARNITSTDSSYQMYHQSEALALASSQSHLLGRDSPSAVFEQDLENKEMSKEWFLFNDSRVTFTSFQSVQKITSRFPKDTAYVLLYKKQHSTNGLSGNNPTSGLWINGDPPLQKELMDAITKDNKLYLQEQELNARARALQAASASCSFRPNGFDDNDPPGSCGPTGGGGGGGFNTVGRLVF
Procedure, shortened: as §1

[4] = target: T3, USP39 (UniProt Q53GS9)
T3 sequence (whole entry): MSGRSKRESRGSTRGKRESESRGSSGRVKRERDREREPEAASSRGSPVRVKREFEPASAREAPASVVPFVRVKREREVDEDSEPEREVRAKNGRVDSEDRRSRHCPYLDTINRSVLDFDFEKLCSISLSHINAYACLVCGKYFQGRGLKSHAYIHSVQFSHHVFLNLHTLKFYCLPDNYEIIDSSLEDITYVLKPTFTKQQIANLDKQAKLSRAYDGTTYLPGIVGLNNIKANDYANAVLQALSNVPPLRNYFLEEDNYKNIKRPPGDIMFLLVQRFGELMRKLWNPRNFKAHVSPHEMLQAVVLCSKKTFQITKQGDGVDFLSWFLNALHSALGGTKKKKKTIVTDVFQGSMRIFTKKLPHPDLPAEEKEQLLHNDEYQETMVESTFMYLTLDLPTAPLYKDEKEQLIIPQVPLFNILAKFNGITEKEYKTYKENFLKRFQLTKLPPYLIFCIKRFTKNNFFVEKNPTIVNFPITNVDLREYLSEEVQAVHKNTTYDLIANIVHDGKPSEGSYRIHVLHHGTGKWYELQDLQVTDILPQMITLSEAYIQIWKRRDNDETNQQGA
Procedure, shortened: as §1

[5] = target: T4, USP4 (UniProt Q13107)
T4 sequence (whole entry): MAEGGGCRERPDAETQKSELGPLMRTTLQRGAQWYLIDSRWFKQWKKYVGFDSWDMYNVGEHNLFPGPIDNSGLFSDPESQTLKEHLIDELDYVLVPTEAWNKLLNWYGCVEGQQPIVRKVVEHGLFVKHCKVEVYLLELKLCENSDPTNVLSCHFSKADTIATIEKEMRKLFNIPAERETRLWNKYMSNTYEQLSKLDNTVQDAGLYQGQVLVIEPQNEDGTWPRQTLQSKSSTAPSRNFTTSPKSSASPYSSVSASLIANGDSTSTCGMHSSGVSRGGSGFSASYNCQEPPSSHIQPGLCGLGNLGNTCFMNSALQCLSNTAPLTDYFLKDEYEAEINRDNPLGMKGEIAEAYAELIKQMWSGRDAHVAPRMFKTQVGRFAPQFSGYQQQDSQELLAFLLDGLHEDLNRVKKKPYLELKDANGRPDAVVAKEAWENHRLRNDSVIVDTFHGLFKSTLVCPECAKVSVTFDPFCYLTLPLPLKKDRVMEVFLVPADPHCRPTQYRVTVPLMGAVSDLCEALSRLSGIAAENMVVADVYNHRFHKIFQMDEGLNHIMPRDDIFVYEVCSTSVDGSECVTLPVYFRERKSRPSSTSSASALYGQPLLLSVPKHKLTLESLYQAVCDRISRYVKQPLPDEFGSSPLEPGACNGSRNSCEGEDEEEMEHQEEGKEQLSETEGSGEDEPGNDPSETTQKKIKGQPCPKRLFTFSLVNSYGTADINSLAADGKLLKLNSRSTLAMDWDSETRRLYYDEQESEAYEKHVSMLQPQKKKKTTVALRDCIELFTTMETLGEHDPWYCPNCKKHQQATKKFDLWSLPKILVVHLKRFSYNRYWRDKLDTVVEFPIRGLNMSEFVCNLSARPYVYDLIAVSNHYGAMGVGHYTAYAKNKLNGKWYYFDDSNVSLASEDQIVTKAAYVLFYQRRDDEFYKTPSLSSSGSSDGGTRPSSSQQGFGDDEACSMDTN
Procedure, shortened: as §1

Measured: log2 ratio of Biotin-Ahx-Ub-VS probe labelling

Sequence of USP34 (Q70CQ2 whole entry, the tested form may be a part): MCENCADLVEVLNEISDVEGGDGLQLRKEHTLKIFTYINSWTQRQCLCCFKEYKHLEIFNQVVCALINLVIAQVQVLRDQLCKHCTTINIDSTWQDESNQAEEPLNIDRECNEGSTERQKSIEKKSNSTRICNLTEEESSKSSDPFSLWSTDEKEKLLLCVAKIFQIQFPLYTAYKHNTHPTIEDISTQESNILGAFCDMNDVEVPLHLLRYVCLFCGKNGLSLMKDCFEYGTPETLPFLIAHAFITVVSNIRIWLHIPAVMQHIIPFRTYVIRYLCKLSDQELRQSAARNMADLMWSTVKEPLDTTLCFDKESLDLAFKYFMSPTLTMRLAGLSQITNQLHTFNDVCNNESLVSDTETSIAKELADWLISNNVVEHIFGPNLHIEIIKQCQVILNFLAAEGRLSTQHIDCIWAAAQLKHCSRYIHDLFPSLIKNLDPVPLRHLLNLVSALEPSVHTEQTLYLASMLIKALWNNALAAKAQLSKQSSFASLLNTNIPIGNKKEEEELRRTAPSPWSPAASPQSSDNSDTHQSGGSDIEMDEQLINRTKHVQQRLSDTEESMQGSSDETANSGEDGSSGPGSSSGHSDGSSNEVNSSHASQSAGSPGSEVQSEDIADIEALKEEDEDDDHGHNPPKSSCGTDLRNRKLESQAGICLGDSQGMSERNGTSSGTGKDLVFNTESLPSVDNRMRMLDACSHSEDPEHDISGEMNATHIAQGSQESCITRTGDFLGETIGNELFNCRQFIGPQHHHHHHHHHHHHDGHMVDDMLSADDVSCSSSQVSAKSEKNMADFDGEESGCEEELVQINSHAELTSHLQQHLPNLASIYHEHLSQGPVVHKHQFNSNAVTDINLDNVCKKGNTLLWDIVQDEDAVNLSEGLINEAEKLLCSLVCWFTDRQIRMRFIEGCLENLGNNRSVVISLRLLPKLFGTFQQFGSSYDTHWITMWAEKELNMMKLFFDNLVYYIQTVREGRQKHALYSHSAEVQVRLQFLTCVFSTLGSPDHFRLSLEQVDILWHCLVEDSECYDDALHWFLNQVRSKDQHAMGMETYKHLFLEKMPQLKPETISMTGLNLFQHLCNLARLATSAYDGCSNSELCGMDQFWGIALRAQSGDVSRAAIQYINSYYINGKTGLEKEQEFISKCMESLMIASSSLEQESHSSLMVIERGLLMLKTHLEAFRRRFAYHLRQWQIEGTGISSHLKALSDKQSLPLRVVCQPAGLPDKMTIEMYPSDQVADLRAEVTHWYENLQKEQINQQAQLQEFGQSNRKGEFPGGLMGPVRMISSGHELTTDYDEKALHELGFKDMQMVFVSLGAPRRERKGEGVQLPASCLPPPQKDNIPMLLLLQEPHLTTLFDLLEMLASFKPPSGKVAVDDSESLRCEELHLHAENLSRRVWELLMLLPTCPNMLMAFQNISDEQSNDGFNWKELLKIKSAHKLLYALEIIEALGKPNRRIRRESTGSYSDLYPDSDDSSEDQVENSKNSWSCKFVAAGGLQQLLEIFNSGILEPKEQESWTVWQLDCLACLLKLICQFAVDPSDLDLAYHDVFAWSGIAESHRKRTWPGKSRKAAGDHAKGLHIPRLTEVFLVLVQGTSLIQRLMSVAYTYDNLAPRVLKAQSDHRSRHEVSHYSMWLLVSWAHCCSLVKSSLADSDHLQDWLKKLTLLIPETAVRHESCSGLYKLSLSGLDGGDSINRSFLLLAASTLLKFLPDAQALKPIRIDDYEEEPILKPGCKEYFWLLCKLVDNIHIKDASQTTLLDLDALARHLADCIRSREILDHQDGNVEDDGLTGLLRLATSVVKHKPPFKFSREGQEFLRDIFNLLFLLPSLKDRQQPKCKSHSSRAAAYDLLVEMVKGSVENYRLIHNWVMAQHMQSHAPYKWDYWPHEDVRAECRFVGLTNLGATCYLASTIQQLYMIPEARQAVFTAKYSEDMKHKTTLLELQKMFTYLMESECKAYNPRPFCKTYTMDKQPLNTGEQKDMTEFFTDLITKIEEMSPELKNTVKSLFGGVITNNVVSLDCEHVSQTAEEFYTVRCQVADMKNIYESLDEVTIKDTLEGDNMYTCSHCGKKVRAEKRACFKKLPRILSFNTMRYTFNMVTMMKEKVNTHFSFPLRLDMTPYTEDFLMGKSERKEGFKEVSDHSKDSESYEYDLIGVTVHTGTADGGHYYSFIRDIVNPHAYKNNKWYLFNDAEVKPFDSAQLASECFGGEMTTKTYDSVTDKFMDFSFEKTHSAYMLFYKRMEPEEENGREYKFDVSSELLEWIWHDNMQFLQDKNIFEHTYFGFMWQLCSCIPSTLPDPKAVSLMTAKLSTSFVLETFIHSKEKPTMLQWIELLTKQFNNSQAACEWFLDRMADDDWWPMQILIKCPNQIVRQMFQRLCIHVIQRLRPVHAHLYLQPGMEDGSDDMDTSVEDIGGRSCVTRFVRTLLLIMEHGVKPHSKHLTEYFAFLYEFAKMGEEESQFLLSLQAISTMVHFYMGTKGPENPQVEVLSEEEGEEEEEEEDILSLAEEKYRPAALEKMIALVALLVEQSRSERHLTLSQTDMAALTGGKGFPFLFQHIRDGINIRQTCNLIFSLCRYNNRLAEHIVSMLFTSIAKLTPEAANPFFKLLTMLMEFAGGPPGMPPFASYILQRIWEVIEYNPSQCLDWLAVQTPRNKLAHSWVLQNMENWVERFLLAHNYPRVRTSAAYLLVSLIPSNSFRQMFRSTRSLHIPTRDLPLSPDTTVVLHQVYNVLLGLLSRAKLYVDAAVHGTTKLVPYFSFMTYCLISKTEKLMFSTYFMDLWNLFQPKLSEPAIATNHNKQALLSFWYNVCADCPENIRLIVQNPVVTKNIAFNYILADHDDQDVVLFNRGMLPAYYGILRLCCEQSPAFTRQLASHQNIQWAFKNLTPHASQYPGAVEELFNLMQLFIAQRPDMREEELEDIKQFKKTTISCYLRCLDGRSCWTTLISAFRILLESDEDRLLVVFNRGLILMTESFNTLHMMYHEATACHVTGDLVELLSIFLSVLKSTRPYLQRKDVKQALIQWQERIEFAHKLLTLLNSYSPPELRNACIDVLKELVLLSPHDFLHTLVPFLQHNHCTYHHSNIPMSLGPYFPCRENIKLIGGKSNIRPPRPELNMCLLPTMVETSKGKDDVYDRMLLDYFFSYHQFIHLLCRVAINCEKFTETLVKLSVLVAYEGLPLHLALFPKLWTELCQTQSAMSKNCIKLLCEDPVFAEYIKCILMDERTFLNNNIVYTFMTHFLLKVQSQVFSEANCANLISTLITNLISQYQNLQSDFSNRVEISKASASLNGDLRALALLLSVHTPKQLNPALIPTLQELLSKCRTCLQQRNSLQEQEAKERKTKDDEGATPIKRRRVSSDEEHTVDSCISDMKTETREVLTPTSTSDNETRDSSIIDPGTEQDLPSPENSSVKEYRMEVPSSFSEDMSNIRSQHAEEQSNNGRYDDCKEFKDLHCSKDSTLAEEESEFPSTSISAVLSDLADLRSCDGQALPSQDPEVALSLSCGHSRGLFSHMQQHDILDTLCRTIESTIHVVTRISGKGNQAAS

Cc1ccc(CC(CO)CNC(=O)CCl)cc1 (stereo not given)
inactive: [1] -0.117 | [2] -0.19 | [3] -0.239 | [4] -0.321 | [5] -0.14
